These results are taken from PubChem BioAssay (Tox21).

Results filed as inconclusive are left out. A call without a number means that no potency is given here. Values without a mark were called inactive. The source made the active and inactive calls. The call rests on the fitted dose curve; in most records, active means well fitted cell-killing curve with a large enough effect in the repeat runs; inconclusive means weak or mixed curves; inactive means flat fitted curve, though single readings scatter.

This test is described as follows: qHTS assay to identify small molecule antagonists of the TGF-beta/Smad signaling pathway - cell viability counter screen (AID 1346824). Further: nearly all actives have a fitted effect of over 50% in size. Particulars: SBE-bla HEK293T viability, CellTiter-Glo luminescence; series mostly up to 76.8 µM. An excerpt: U.S. Tox21 Program National Center for Advancing Translational Sciences [NCATS] NIH Chemical Genomics Center [NCGC] U.S. Environmental Protection Agency [EPA] National Institutes of Environmental Health Sciences [NIEHS] National Toxicology Program [NTP] U.S. Food and Drug Administration [FDA] Tox21 Assay Overview: Transforming growth factor beta (TGF-beta) superfamily consists of a large number of structurally related dimeric proteins that act as hormones or local mediators in regulating a wide range of biological functions. This superfamily includes TGF-betas themselves, the bone morphogenetic proteins (BMPs) and the activins. These ligands induce oligomerization of serine/threonine receptor kinases and phosphorylate the cytoplasmic signaling molecules of Smad protein family. CellSensor SBE-bla HEK 293T cell line (Life Technologies, Carlsbad, CA), responsive to TGF-beta was used to screen Tox21 10K compound library for identification of agonists/antagonists of the Smad signaling pathway. This cell line contains a beta-lactamase reporter gene under control of the Smad binding element (SBE) stably integrated into HEK 293T cells. Also cytotoxicity of the compounds was tested in parallel by measuring the cell viability using CellTiter-Glo assay system in the same wells.
Tox21 Assay Protocol Summary: SBE-bla HEK 293T cells were dispensed at 4,000/well in 5 uL of assay medium into black wall/clear-bottom 1536-well plates using a Multidrop Combi (ThermoFisher Scientific, Waltham, MA) dispenser. After the assay plates were incubated at 37 C and 5% CO2 for an overnight, 23 nL of compounds dissolved in DMSO, positive controls or DMSO only was transferred to the assay plate by a Pintool station (Kalypsys, San Diego, CA). Compound transfer was followed by the addition of 1 uL of 0.25 ng/mL TGF-beta1 or assay buffer using two separate tips of Flying Reagent Dispenser (FRD, Aurora Discovery, San Diego, CA). The assay plates were incubated at 37 C and 5% CO2 for 5 hr. One uL of LiveBLAzer B/G FRET substrate (Life Technologies) was added using a Flying Reagent Dispenser (FRD, Aurora Discovery, San Diego, CA) and the plates were incubated at room temperature for 2 hr. Fluorescence intensity (405 nm excitation, 460 nm and 530 nm emissions) was measured using an Envision plate reader (PerkinElmer, Shelton, CT). For cytotoxicity read, 4 uL of CellTiter-Glo reagent (Promega Corporation, Madison, WI) was added to each well of the assay plates using FRD. After 30 min incubation at room temperature, the luminescence intensity was measured using ViewLux plate reader (PerkinElmer).
With `CC(=O)OC1CCCCC1`, the Potency result was “inactive”.

Regarding `CC1(C)C(=O)N(CO)C(=O)N1CO`, the Potency result is “inactive”.

Turning to `CCOC(=O)N1CCC(=C2c3ccc(Cl)cc3CCc3cccnc32)CC1`, the Potency result was “inactive”.

In the case of `CCC(=O)OCCc1ccccc1`, the Potency result is “inactive”.

Turning to `c1ccc2c(c1)CCC2`, the Potency result was “inactive”.

Turning to `Cc1cc(=O)[nH]c(=O)[nH]1`, the Potency entry was “inactive”.

As for `C=C(C)C(=O)OCCC[Si](Cl)(Cl)Cl`, the Potency result was “inactive”.

Take `CCCCN(CCCC)CCC(O)c1cc2c(Cl)cc(Cl)cc2c2cc(C(F)(F)F)ccc12` (stereo not given): the Potency entry is “inactive”.

For the compound `O=C(O)c1cccc(Cl)n1`, the Potency entry is “inactive”.

On to `CC(C)=CC1CC(C)CCO1` (stereo not given), for which the Potency entry is “inactive”.

Take `CCCCCCCCC(C)=O`: the Potency result is “inactive”.

On to `O=Cc1ccc(F)cc1`, for which the Potency entry is “inactive”.

In the case of `CCCCOCC`, the Potency entry is “inactive”.

For `CC(C)(C)c1cc(CCC(=O)NCCCCCCNC(=O)CCc2cc(C(C)(C)C)c(O)c(C(C)(C)C)c2)cc(C(C)(C)C)c1O`, the Potency result was “inactive”.

In the case of `CCCCCCCC(C)=O`, the Potency entry was “inactive”.

As for `C=CC/C=C/C/C=C/C/C=C/C`, the Potency entry was “inactive”.

In the case of `CCCCCCOc1ccc(O)cc1`, the Potency result is “inactive”.

Take `CCO[Si](CCCSSSSCCC[Si](OCC)(OCC)OCC)(OCC)OCC`: the Potency entry was “inactive”.

Take `C[Si](C)O[Si](C)C`: the Potency entry was “inactive”.

In the case of `CCC(=O)CC(C)CC` (stereo not given), the viability change, negative = cytotoxic is 13.2% [at 0.29 µM].

Regarding `CO[Si](CCC1CCC2OC2C1)(OC)OC` (stereo not given), the Potency result is “inactive”.

Consider `C=CC(C)(CCC=C(C)C)OC(=O)/C=C/c1ccccc1` (stereo not given), for which the Potency result was “inactive”.

Turning to `COc1ccccc1C=O`, the Potency entry was “inactive”.

On to `C/C=C/c1ccc(OC)c(OC)c1`, for which the Potency result was “inactive”.

Regarding `CCCCCCCCCCCCCCNCCO`, the Potency result was “inactive”.

For `C=CC(=O)OCCC#N`, the Potency entry was “inactive”.

As to `CCCCCCCOC(=O)c1ccccc1C(=O)OCCCCCCC`, the Potency result was “inactive”.

Regarding `C[C@@H]1CC[C@H]2C(C)(C)[C@H]3C[C@@]12CC[C@@]3(C)O`, the Potency result was “inactive”.

With `CCCC(O)C(O)CO` (stereo not given), the Potency entry was “inactive”.

With `C=CC(=O)OCCOCC(CC)(COCCOC(=O)C=C)COCCOC(=O)C=C`, the Potency entry is “inactive”.

Turning to `CCCN(CCc1cccs1)[C@H]1CCc2c(O)cccc2C1`, the Potency entry is “inactive”.

Take `CCCCCCC(C)Nc1ccc(Nc2ccccc2)cc1` (stereo not given): the Potency entry was “inactive”.

As for `O=S(O)O`, the viability change, negative = cytotoxic was 0.444% [at 15.8 µM].

Take `COc1cc(C(C)C)c2c(c1)S(=O)(=O)N(COc1cc(=O)n3cccc(OCCN4CCCCC4)c3n1)C2=O`: the viability change, negative = cytotoxic is 14.4% [at 15.8 µM].

As for `COc1nccnc1CC(C)C`, the Potency entry was “inactive”.

`COc1ccc(C#N)cc1`: the Potency result was “inactive”.

With `NC(=O)c1ccccc1N`, the Potency entry was “inactive”.

In the case of `CCCCCCCCCCCCCOP(=O)(O)O`, the Potency entry was “inactive”.

In the case of `O=C1OC(OC(=O)c2cccnc2Nc2cccc(C(F)(F)F)c2)c2ccccc21` (stereo not given), the Potency result was “inactive”.

For the compound `CC[N+](CC)(CC)Cc1ccccc1`, the Potency entry was “inactive”.
